Measurements from PubChem BioAssay (NCATS).
A number with no mark means an inactive call. Results filed as inconclusive are left out. Entries that show only a call come without a potency. Activity calls are given as the source filed them. Calls follow the shape of the dose curve; as a rule, active = well fitted curve in the direction sought with a large enough effect; inconclusive = small, poorly fitted or top-dose-only effect, or another doubt; inactive = no such curve, though single readings can be large; an effect the other way counts as inactive or inconclusive. Where a SMILES comes first, the peptide text is derived from it. [ ]: non-standard residue; d: D form. Hyp = O=C(O)[CH]1C[CH](O)CN1; Phe(ol) = N[CH](CO)Cc1ccccc1; Iva = CC[C](C)(N)C(=O)O; Aib = CC(C)(N)C(=O)O

Experiments:
[1] = target: Phospholipid hydroperoxide glutathione peroxidase GPX4 (Homo sapiens) (UniProt P36969); assay: Primary qHTS Assay for Inhibitors of Recombinant Selenoprotein Glutathione Peroxidase 4 (GPX4) (AID 1845192); also: series mostly up to about 50 µM; nearly all actives have a fitted effect of over 65% in size
Procedure, shortened: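 GR-coupled readout: 100 nM GR, 1 mM GSH, 0.5 mM NADPH; NADPH fluorescence (ex 340/em 450 nm) read at t=0 and after 15 min RT. GPX4 200 nM, preincubated 30 min with compound; substrate 0.5 mM CHP.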

[2] = target: Luciferin 4-monooxygenase (Photinus pyralis) (UniProt P08659); assay: Primary firefly luciferase (FLuc) qHTS assay for identification of artifact compounds. (AID 1845220); also: nearly all actives have a fitted effect of over 60% in size; as to activity change, negative = inhibition: series mostly up to about 54 µM
Procedure, shortened: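 qHTS, 15 min compound preincubation with substrate (10 uM luciferin, 10 uM ATP) at RT, then 10 nM FLuc; 5 min; luminescence; % inhibition vs no-enzyme/DMSO controls, 4-parameter Hill fit.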

[3] = Primary fluorescence-based thiol-reactive (MSTI) qHTS assay for identification of artifact compounds. (AID 1845221); also: nearly all actives have a fitted effect of over 65% in size; also: potency is read from the fitted curve at half-maximal effect;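 as to activity change, negative = thiol reactive: series mostly up to about 54 µM; thiol-reactive compounds lower the probe fluorescence signal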
Procedure, shortened: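 First, 4 uM MSTI in 2% DMSO/PBS pH 7.4 was dispensed; next, compounds were added; then plates sat 1 h at room temperature without light. Finally, emission at 598 nm was recorded.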

[4] = test system: Nanoluciferase (engineered Oplophorus gracilirostris luciferase); assay: Primary Nanoluciferase (NLuc) qHTS assay for identification of artifact compounds. (AID 1845222); also: series mostly up to about 54 µM
Procedure, shortened: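 Luminescence read-out of secreted NLuc in S16 cell conditioned medium (1:55); compounds tested with 15 min RT preincubation, then Nano-Glo substrate 1:100, 5 min. % inhibition vs no-enzyme and DMSO controls, 4-parameter Hill fit.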

[5] = Primary redox qHTS assay for identification of artifact compounds. (AID 1845223)
Procedure, shortened: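 Amplex Red (25 uM) and HRP (250 mU/mL) in HBSS, with compounds for 15 min, then 250 uM DTT for 30 min, room temperature, dark. Fluorescence 525/598 nm read; normalized to DMSO and 10 uM DA3003; Hill fit.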

Sequence of Phospholipid hydroperoxide glutathione peroxidase GPX4 (Homo sapiens) (P36969 whole entry, looked up): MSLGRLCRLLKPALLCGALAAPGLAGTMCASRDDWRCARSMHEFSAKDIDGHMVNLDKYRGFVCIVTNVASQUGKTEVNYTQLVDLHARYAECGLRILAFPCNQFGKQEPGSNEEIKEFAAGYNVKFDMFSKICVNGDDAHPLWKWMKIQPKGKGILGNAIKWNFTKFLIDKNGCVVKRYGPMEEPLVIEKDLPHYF

| Compound | activity change, negative = inhibition [1] | activity change, negative = inhibition [2] | activity change, negative = thiol reactive [3] | activity, negative = inhibition [4] | redox activity (% of DA3003) [5] | Potency [1] | Potency [2] | Potency [3] | Potency [4] | Potency [5] |
| --- | --- | --- | --- | --- | --- | --- | --- | --- | --- | --- |
| CCC(C)(NC(=O)C(CCC(N)=O)NC(=O)C1CC(O)CN1C(=O)C(C)(C)NC(=O)C(C)(C)NC(=O)C(CC(C)C)NC(=O)CNC(=O)C(NC(=O)C(C)(C)NC(=O)C(C)(C)NC(=O)C(C)(C)NC(=O)C(Cc1ccccc1)NC(C)=O)C(C)C)C(=O)N1CC(O)CC1C(=O)NC(C)(C)C(=O)NC(CO)Cc1ccccc1 (stereo not given) (Ac-F[Aib][Aib][Aib]VGL[Aib][Aib][Hyp]Q[Iva][Hyp][Aib][Phe(ol)]; configuration not given here) | -5.56% [at 9.73 µM] | -5.79% [at 11.6 µM] | 0.987% [at 11.5 µM] | -0.795% [at 11.6 µM] | 15.7% [at 11.5 µM] |  |  |  |  |  |
| C=C1C(=O)OC2/C=C(\C)CC/C=C(\C)CC(OC(C)=O)C12 (stereo not given) |  |  |  |  |  | inactive | inactive | inactive | inactive | inactive |
| O=c1cc(OCc2ccc(F)cc2)ccn1-c1ccc(OCCN2CCCC2)cc1 |  |  |  |  |  | inactive | inactive | inactive | inactive | inactive |
| CC(NCCCc1cccc(C(F)(F)F)c1)c1cccc2ccccc12 (stereo not given) |  |  |  |  |  | inactive | inactive | inactive | inactive | inactive |
| CN(C)CCn1cc(-c2ccc(F)cc2)c(-n2cccc2)n1 |  |  |  |  |  | inactive | inactive | inactive | inactive | inactive |
| CN(C)CCC(CSc1ccccc1)Nc1ccc(S(=O)(=O)NC(=O)c2ccc(N3CCN(Cc4ccccc4-c4ccc(Cl)cc4)CC3)cc2)cc1[N+](=O)[O-] (stereo not given) |  |  |  |  |  | inactive | inactive | 2.12 µM (active) | inactive | inactive |
